Several values for one entry are separate records, joined by “and”; a condition that tells them apart may be missing. Identical values can stand only once. Some structures have more than one record in an assay (separate samples or runs), and their calls can disagree. Activity calls are given as the source filed them. How the source made its calls: active means hit-call score of the fitted dose curve at least 0.9, where 1 is the maximum; inactive means score below 0.9.
experiment: BSK_SAg_Proliferation: Cell Proliferation Assessment in the BioMAP Diversity Plus: SAg Assay (AID 2283095); conditions: primary human HUVEC with PBMC;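 further: relative cell number as total protein by SRB absorbance in sub-confluent culture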
How it was run: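 HUVEC/PBMC co-culture, 96-well. TCA-fixed (10%), 0.1% SRB stain, A560 at 96 h. Protein content used as viability readout; bidirectional fitting vs DMSO control.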

Structure (SMILES)	outcome	AC50
Oc1ccc(Cl)cc1Cl	inactive	
CN(C)c1nc(=O)n(C2CCCCC2)c(=O)n1C	inactive	
O=C(NC(=O)c1c(F)cccc1F)Nc1cc(Cl)c(OC(F)(F)C(F)F)c(Cl)c1	inactive	
CCCCCCOC(=O)c1ccccc1C(=O)OCCCCCC		28.6 µM (active)
O=S(=O)(O)C(F)(F)C(F)(F)C(F)(F)C(F)(F)F	inactive	
Cc1ccc(O)c(C)c1	inactive	
CCCCCCCCCC[N+](C)(C)CCCCCCCCCC		0.148 µM (active)
CC1=C2C[C@H]3[C@@H](CC=C4C[C@@H](O)CC[C@@]43C)[C@@H]2CC[C@]12O[C@@H]1C[C@H](C)CN[C@H]1[C@H]2C	inactive	
c1ccc(-c2ccccc2)cc1	inactive	
O=C(N[C@H]1CN2CCC1CC2)c1cc2ccoc2cn1	inactive	
CN(C)CCO	inactive	
ClC1=C(Cl)[C@]2(Cl)[C@@H]3[C@H]4C[C@H]([C@@H]5O[C@H]45)[C@@H]3[C@@]1(Cl)C2(Cl)Cl		7.7 µM (active)
COc1ccc(O)c(C(C)(C)C)c1	inactive	

experiment: BSK_SAg_SRB: Viability Assessment in the BioMAP Diversity Plus: SAg Assay (AID 2283096); conditions: primary human HUVEC with PBMC;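 further: cells read one day after compound addition; hits may be either gain or loss of signal compared with DMSO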
How it was run: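 SRB absorbance at 560 nm served as the viability read-out. Cells (HUVEC plus peripheral blood mononuclear cells) were TCA-fixed and stained 24 h post-dosing; activity fitted in both directions against DMSO controls.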

Structure (SMILES)	AC50	outcome
CCOC(=O)C(O)(c1ccc(Cl)cc1)c1ccc(Cl)cc1	32.3 µM (active)	
O=C(NC(=O)c1cc(F)c(F)cc1Cl)Nc1cc(F)ccc1N1CCC(C(=O)O)CC1		inactive
CCC(=O)O[C@H]1CC[C@H]2[C@@H]3CCC4=CC(=O)CC[C@]4(C)[C@H]3CC[C@]12C	29.4 µM (active)	
Cc1cc(O)ccc1Cl		inactive
CCOCCOC(C)=O		inactive
O=NN(c1ccccc1)c1ccccc1		inactive
O=C(O)C(F)(F)C(F)(F)C(F)(F)C(F)(F)C(F)(F)C(F)(F)C(F)(F)C(F)(F)F	51 µM (active) and 55 µM (active)	inactive
C=CC(=O)NCNC(=O)C=C		inactive
Clc1ccc(Cl)cc1		inactive
Cc1ccccc1[N+](=O)[O-]		inactive
CC(C)(c1ccccc1)c1ccc(O)cc1	30.4 µM (active)	
CCCCCCCCOC(=O)c1ccccc1C(=O)OCCCCCCCC		inactive
Oc1c(Cl)c(Cl)c(Cl)c(Cl)c1Cl	14.6 µM (active) and 21.8 µM (active)	
CCSC(=O)N(CC)C1CCCCC1		inactive
O=C(O)C(F)(F)C(F)(F)C(F)(F)C(F)(F)C(F)(F)C(F)(F)C(F)(F)C(F)(F)C(F)(F)F	32 µM (active) and 53.5 µM (active) and 54.4 µM (active)	
C1CC2OC2CC1C1CO1 (stereo not given)		inactive

Structure (SMILES)	AC50	outcome
c1cc2ccc3cccc4ccc(c1)c2c34		inactive
C[C@]12CCC(=O)C=C1CC[C@@H]1[C@@H]2CC[C@@]2(C)[C@H]1CC[C@]2(C)O		inactive
Oc1ccc(Cl)cc1Cl		inactive
CN(C)c1nc(=O)n(C2CCCCC2)c(=O)n1C		inactive
O=C(NC(=O)c1c(F)cccc1F)Nc1cc(Cl)c(OC(F)(F)C(F)F)c(Cl)c1		inactive
CCCCCCOC(=O)c1ccccc1C(=O)OCCCCCC		inactive
O=S(=O)(O)C(F)(F)C(F)(F)C(F)(F)C(F)(F)F		inactive
Cc1ccc(O)c(C)c1		inactive
CCCCCCCCCC[N+](C)(C)CCCCCCCCCC	5.35 µM (active)	
CC1=C2C[C@H]3[C@@H](CC=C4C[C@@H](O)CC[C@@]43C)[C@@H]2CC[C@]12O[C@@H]1C[C@H](C)CN[C@H]1[C@H]2C		inactive
c1ccc(-c2ccccc2)cc1		inactive
O=C(N[C@H]1CN2CCC1CC2)c1cc2ccoc2cn1		inactive
CN(C)CCO		inactive
ClC1=C(Cl)[C@]2(Cl)[C@@H]3[C@H]4C[C@H]([C@@H]5O[C@H]45)[C@@H]3[C@@]1(Cl)C2(Cl)Cl	8.56 µM (active)	
COc1ccc(O)c(C(C)(C)C)c1		inactive

Source: PubChem BioAssay (EPA / NIEHS)
